From PubChem BioAssay AID1851 (National Center for Advancing Translational Sciences (NCATS), 2009) come the findings set out here.

Molecules are shown by their SMILES. The whole screen tested about 16,000 compounds, of which about 5,100 (32%) were called active. Another 25% or so got no clear call; they are omitted. The call rests on the fitted dose curve; in most records, active means well fitted curve in the direction sought with a large enough effect; inconclusive means small, poorly fitted or top-dose-only effect, or effect the other way; inactive means no such curve, though single readings can be large or run the other way. The list shows a part of the results.

A word on the AC50: it is the concentration giving half of the maximal activity seen.
On the % scale 0 is the no-effect control and ±100 the full control effect.

For this test, the target named is Cytochrome P450 3A4 (Homo sapiens) (UniProt P08684). The test can be described thus: Cytochrome panel assay with activity outcomes. The conditions noted are these: recombinant CYP, pro-luciferin dealkylation, luminescence, p450-cyp3a4; series mostly up to 57.1 µM.
Chain of Cytochrome P450 3A4 (Homo sapiens) (P08684 whole entry, looked up): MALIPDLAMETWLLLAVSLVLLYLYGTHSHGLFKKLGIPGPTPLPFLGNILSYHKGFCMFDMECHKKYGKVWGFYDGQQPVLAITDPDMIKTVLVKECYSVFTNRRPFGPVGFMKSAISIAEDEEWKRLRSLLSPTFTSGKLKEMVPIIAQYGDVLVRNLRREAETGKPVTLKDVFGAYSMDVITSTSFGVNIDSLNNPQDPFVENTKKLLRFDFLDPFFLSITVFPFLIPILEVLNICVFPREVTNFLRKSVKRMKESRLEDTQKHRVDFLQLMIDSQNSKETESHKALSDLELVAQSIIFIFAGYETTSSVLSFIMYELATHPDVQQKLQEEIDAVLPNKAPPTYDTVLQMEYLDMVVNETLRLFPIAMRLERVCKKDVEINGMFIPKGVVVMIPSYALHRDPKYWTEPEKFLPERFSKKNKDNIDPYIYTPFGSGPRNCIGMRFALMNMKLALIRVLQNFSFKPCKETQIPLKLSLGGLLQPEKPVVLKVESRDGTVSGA
In the case of `Cc1nc2cnc(N3CCN(C)CC3)nc2n(C)c1=O`, the AC50 entry is “inactive”.
The same measure, in the same setting: next, `COc1ccc(S(=O)(=O)N2CCc3ccccc3C2)cc1OC`: 15.8 µM (active); `CCCC[C@@H]1C[C@H]1C(NC(=O)c1ccccc1)c1ccccc1` (some centres not stated): 12.6 µM (active); `OC[C@@H](O)COc1cccc2ccccc12`: “inactive”.
Still for that read-out and setting: the value for `CC(C)CN1CCC2(CC1)CCN(C(=O)c1cc(C(F)(F)F)cc(C(F)(F)F)c1)CC2` was “inactive”; that for `COc1ccc(Oc2ncc3nc(C)c(=O)n(-c4ccc(OC)cc4)c3n2)cc1` was 3.98 µM (active); that for `Nc1ccc(Oc2ccc3nc(-c4ccccc4)c(-c4ccc([N+](=O)[O-])cc4)nc3c2)cc1` was 3.55 µM (active).
Same read-out and setting: next, `Cc1c(C#N)c(=O)oc2ccc3ccccc3c12`: 3.55 µM (active).
For `N#Cc1c[nH]n2c(=O)c3c(nc12)CCCC3`, the AC50 result was “inactive”.
The same measure, in the same setting: the value for `CN(C)Cc1ccccc1-c1nc(NC2CC2)c2ccccc2n1` was 15.8 µM (active).
In the case of `COc1ccc(N2CCc3c(C)nc4c(OC)cc(OC)cc4c32)c(OC)c1`, the AC50 is 5.01 µM (active).
Consider `COC(=O)c1[nH]c2ccc(Br)cc2c1NC(=O)Oc1ccccc1`, for which the activity, negative = inhibition was 10.3% [at 2.29 µM] (inactive).
As to `CN(C)Cc1cc(C(C)(C)C)ccc1-c1ccc(C(C)(C)C)cc1CN(C)C`, the activity, negative = inhibition is 5.04% [at 11.4 µM] (inactive).
The same measure, in the same setting: the value for `Cc1ncn(-c2ccccc2O)c1C` was -10.7% [at 11.4 µM] (inactive).
On to `CC(=O)N[C@@H](CC(=O)O)C(=O)O`, for which the AC50 result was “inactive”.
Same read-out and setting: the value for `Brc1[nH]nc2ccccc12` was “inactive”; that for `Cc1ccc(C(=O)O/N=C/c2c(Cl)n(C)c3ccccc23)cc1` was “inactive”.
For the compound `COc1ccc(NC(=O)CSc2nnc(C3CC3)n2N)cc1`, the activity, negative = inhibition is -8.56% [at 11.4 µM] (inactive).
As to `CCC(C)n1nnc2c(=O)oc3ccccc3c21` (configuration not stated), the AC50 entry is “inactive”.
Still for that read-out and setting: next, `CCn1c(=O)c2c(nc3n2CCS3)n(C)c1=O`: “inactive”; `CCCn1c(=O)c2[nH]c(C3CCCC3)nc2n(CCC)c1=O`: “inactive”; `O=C(c1ccco1)N1CCN(c2cc(=O)n(C3CCCCC3)c(=O)[nH]2)CC1`: “inactive”.
Turning to `O=[N+]([O-])c1ccc(N2CCCC2)cc1N1CCCC1`, the AC50 result was “inactive”.
As for `Cc1cc(Cc2c(C)c(C)c(Cc3cc(C)cc(C(C)(C)C)c3O)c(C)c2C)c(O)c(C(C)(C)C)c1`, the activity, negative = inhibition was 0.196% [at 11.4 µM] (inactive).
In the case of `CC(Oc1ccc(O)cc1)(P(=O)(O)O)P(=O)(O)O`, the AC50 entry is “inactive”.
On to `CS[C@]12C(=O)C[C@]3(C)[C@@H](CC[C@@]3(O)C(=O)CO)[C@@H]1CCC1=CC(=O)CC[C@]12C`, for which the activity, negative = inhibition was -14.7% [at 11.4 µM] (inactive).
On to `O=C(NCc1ccccc1)C12CN(Cc3ccccc3)CC1C(c1cccc([N+](=O)[O-])c1)=NO2` (configuration not stated), for which the AC50 was 7.08 µM (active).
Still for that read-out and setting: the value for `CCC(C)NC(=O)c1c(C)cc(=O)oc1C` (configuration not stated) was “inactive”; that for `Cc1cccc(OCCn2c(-c3ccco3)nc3ccccc32)c1` was 10 µM (active); that for `COCCn1c(=O)c(C)nc2cnc(Nc3cccc(OC)c3)nc21` was 15.8 µM (active).
Regarding `COC(=O)CNC(=O)CN1C(=O)N(c2ccc(Cl)cc2)C(N(O)C(=O)Nc2ccc(Cl)cc2)C1(C)C` (configuration not stated), the AC50 is 4.47 µM (active).
On the same count and under the same terms, next, `C[C@@](N)(C(=O)O)c1ccc(P(=O)(O)O)cc1`: “inactive”; `COc1cc2c3c(c1OC)C1(C=CC(=O)C=C1)CC3N(C(=O)c1ccccc1)CC2` (configuration not stated): “inactive”; `CCOC(=O)c1cc(-c2ccccc2)sc1NC(=O)C(C)(C)C`: “inactive”.
On the same count and under the same terms, the value for `COc1ccc(O[C@H]2C=C[C@@H](c3ccccc3)O[C@@H]2CO/N=C(\C)CCN2CCCCc3nc(C)c(C)cc32)cc1` was 3.98 µM (active).
With `CCOc1cc(S(=O)(=O)N(Cc2ccccc2)Cc2ccccc2)c(OCC)cc1-n1cnnn1`, the AC50 is 12.6 µM (active).
Same read-out and setting: the value for `COc1ccc(-c2nc3cnc(N4CCOCC4)nc3n(CCc3ccccc3)c2=O)cc1` was “inactive”.
Regarding `Cc1cccc(N2CCN(C(=O)CCCn3c(=S)[nH]c4cc5c(cc4c3=O)OCO5)CC2)c1C`, the AC50 is 0.794 µM (active).
Consider `COc1ccc(C[C@@H]2C(=O)N[C@H](C)C(=O)N(C)[C@@H]3Cc4ccc(cc4)Oc4cc(ccc4O)C[C@H](C(=O)N[C@@H](C)C(=O)N[C@H](C)C(=O)N2C)N(C)C3=O)cc1`, for which the AC50 is 3.98 µM (active).
Same read-out and setting: next, `CCNS(=O)(=O)c1ccc(NS(C)(=O)=O)cc1`: “inactive”; `O=C1N=C2SCCN2/C1=C\c1c(Cl)cccc1Cl`: 10 µM (active).
`COc1ccccc1CC(=N)N1C[C@@H]2C(=O)CCC(c3ccccc3)(c3ccccc3)[C@@H]2C1`: the AC50 was 3.16 µM (active).
On to `Cc1ccc(S(=O)(=O)c2cc(N3CCOCC3)nc(-c3ccccc3)n2)cc1`, for which the activity, negative = inhibition was -13.7% [at 2.29 µM] (inactive).
Take `c1ccc(-c2nc(N3CCCCCC3)nc(-n3ccnc3)n2)cc1`: the AC50 was 0.708 µM (active).
With `CCN(C(=O)COc1cc(=O)n(C)c2ccccc12)c1cccc(Cl)c1`, the AC50 was 3.55 µM (active).
Turning to `Cc1ccc(OCc2ccc(C(=O)Nc3nccs3)o2)cc1C`, the AC50 was 11.2 µM (active).
Still for that read-out and setting: next, `CCCn1c(-c2ccccc2)nc2c(=O)n(C)c(=O)[nH]c21`: “inactive”; `CS(=O)(=O)N1CCC2(CC1)CN(c1cccc(-c3ccccc3)c1)C2`: “inactive”.
Consider `CCC[C@H](Sc1nc(N)nc2nc[nH]c12)C(=O)O`, for which the activity, negative = inhibition is -4.34% [at 11.4 µM] (inactive).
Turning to `O=C(Cc1ccccc1[N+](=O)[O-])NCCSCc1c(F)cccc1Cl`, the AC50 was 14.1 µM (active).
Take `C/C(=N\O)c1cccc[n+]1Cc1ccccc1`: the activity, negative = inhibition was -11.2% [at 11.4 µM] (inactive).
For the compound `COc1ccc(NC(=O)c2ccc(C(=O)c3cc(OC)ccc3OC)cc2)cc1`, the AC50 result is “inactive”.
As for `Cn1sc(NC(=O)c2ccccc2)nc1=O`, the AC50 result was “inactive”.
As for `CCn1cc(C(=O)O)c(=O)c2cc(F)c(N3CCN[C@@H](C)C3)c(F)c21`, the AC50 entry was “inactive”.
Still for that read-out and setting: next, `NC(N)=Nc1nc(CCN2C(=O)c3ccccc3C2=O)cs1`: “inactive”; `O=C(Nc1nnc(SCc2c(Cl)cccc2Cl)s1)C1CCCO1` (configuration not stated): 12.6 µM (active).
For the compound `CCC(=O)NC(=S)Nc1ccc(NC(=O)COc2ccc(Cl)cc2Cl)cc1`, the AC50 is 12.6 µM (active).
Same read-out and setting: the value for `COc1ccc(C)cc1NC(=O)CN1CCN(S(=O)(=O)c2ccc(F)cc2)CC1` was 7.94 µM (active); that for `Cc1ccc(C)c(CN2C(=O)C3CCCN3c3ccc(C#N)cc32)c1` (configuration not stated) was 5.01 µM (active); that for `Cn1cc(-c2nnc(-c3ccccc3)o2)c2ccccc21` was 14.1 µM (active).
Still for that read-out and setting: the value for `CCN(CC)C(=O)c1ccc(O)c(OC)c1` was “inactive”.
Regarding `Cn1cccc1C(=O)N1CCC[C@@]2(CCN(C(c3ccccc3)c3ccccc3)C2)C1`, the AC50 was 12.6 µM (active).
